Compounds without any hit were thinned out: in the full panel of roughly 83,000, 20% have a hit.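 Note: values are percent growth. 100 is the growth of untreated cells, values between 100 and 0 indicate rising inhibition; between -100 and 0 indicates cell death.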 Values without a mark were called inactive. Active and inactive are the calls of the source. How the source made its calls: active means growth percent below 10; inactive means the rest.

The text below walks through data of PubChem BioAssay (NCI).

Some test systems named below: HCT-15 colon; HT29 colon; SNB-75 CNS; SNB-19 CNS; U251 CNS; PC-3 prostate; SK-MEL-5 melanoma; UACC-62 melanoma; LOX IMVI melanoma; SK-MEL-28 melanoma; SK-MEL-2 melanoma; EKVX NSCLC; SN12C renal; ACHN renal; A498 renal; CCRF-CEM leukemia; MOLT-4 leukemia; SR leukemia; TK-10 renal.
What all share (assay): NCI-60 one-dose screen, 48 h (100 = growth as untreated, 0 = no growth, -100 = all killed)
Common to all, as to settings: 10 µM unless noted

Consider `COCCOCCOCc1n(Cc2ccc3ccccc3n2)c2ccccc2[n+]1Cc1ccc2ccccc2n1`, for which the growth with HCT-15 colon was 109%; in the assay with HT29 colon it was 15.3%; in the assay with SNB-75 CNS, 4.56% (active); with SNB-19 CNS, 22.4%; in the assay on U251 CNS, 10.8%; in the assay with PC-3 prostate it was 13.7%. The growth in the assay on SK-MEL-5 melanoma is -14.6% (active); in the assay on UACC-62 melanoma, 14.5%; in the assay with LOX IMVI melanoma, 28.6%; in the assay on SK-MEL-28 melanoma, 41.8%; in the assay on SK-MEL-2 melanoma, -8.51% (active); in the assay on EKVX NSCLC, 71.6%. Also, the growth is 11.4% with SN12C renal; 97.6% in the assay on ACHN renal; 78.1% in the assay on A498 renal; 31.6% in the assay on CCRF-CEM leukemia; 26.3% in the assay on MOLT-4 leukemia; 9.58% (active) with SR leukemia.
As to `COC(=O)c1nc(-c2ccccc2)oc1S(=O)(=O)n1nc(-c2ccccc2)cc1N`, the growth was 63.6% in the assay with HCT-15 colon; 43.1% in the assay on HT29 colon; 93.4% with SNB-75 CNS; 101% in the assay with SNB-19 CNS; 97% in the assay on U251 CNS; 102% in the assay on PC-3 prostate. Moreover, the growth in the assay on SK-MEL-5 melanoma is 94.7%; in the assay on UACC-62 melanoma, 95.2%; in the assay with LOX IMVI melanoma, 72.3%; with SK-MEL-28 melanoma it was 89.6%; with SK-MEL-2 melanoma, 85.9%; in the assay with EKVX NSCLC, 95.9%. Also, the growth was 73.3% in the assay with SN12C renal; 114% in the assay on TK-10 renal; 19.2% in the assay on ACHN renal; 108% with A498 renal; 27.2% with CCRF-CEM leukemia; 17.6% in the assay with MOLT-4 leukemia. Further, the growth with SR leukemia was 1.74% (active).
`COc1cc(C2=NN(C(C)=O)C(c3cccc(Nc4ccnc5cc(C(F)(F)F)ccc45)c3)C2)cc(OC)c1OC` (stereo unspecified): the growth is 39.9% in the assay on HCT-15 colon; 22.1% in the assay with HT29 colon; 76.1% in the assay on SNB-75 CNS; 60.9% in the assay with SNB-19 CNS; 58.7% with U251 CNS; 25% with PC-3 prostate. The growth with SK-MEL-5 melanoma is 27.8%; in the assay with UACC-62 melanoma, 69%; in the assay with LOX IMVI melanoma it was 53.2%; with SK-MEL-28 melanoma, 66.5%; in the assay on SK-MEL-2 melanoma, 81.4%; in the assay on EKVX NSCLC, 52.2%. The growth in the assay with SN12C renal was 64.3%; with TK-10 renal it was 58.3%; in the assay with ACHN renal, 58.5%; in the assay with A498 renal, 60.3%; with CCRF-CEM leukemia it was 44%; with MOLT-4 leukemia, 22.3%. In addition, in the assay on SR leukemia, the growth is 29%.
Consider `COc1cc(NC(=O)COc2cc(C)nc3ccc(OC)cc23)cc(OC)c1`, for which the growth was 90.9% in the assay on HCT-15 colon; 91.7% in the assay on HT29 colon; 77.3% in the assay on SNB-75 CNS; 91.4% in the assay on SNB-19 CNS; 91% in the assay with U251 CNS; 81.9% in the assay with PC-3 prostate. Besides, the growth in the assay with SK-MEL-5 melanoma is 76%; with UACC-62 melanoma, 74.4%; in the assay with LOX IMVI melanoma it was 85.8%; with SK-MEL-28 melanoma, 102%; with SK-MEL-2 melanoma, 92.2%; in the assay with EKVX NSCLC, 91.5%. For the same compound, the growth is 88.9% in the assay on SN12C renal; 96.5% in the assay with TK-10 renal; 82% with ACHN renal; 82% with CCRF-CEM leukemia; 89.9% in the assay with MOLT-4 leukemia; -8.57% (active) in the assay on SR leukemia.
Regarding `O=C(Nc1cc(=O)[nH]c(=O)[nH]1)C(Cl)Cl`, the growth in the assay on HCT-15 colon was 103%; in the assay with HT29 colon, 102%; in the assay on SNB-75 CNS, 96.9%; in the assay with SNB-19 CNS, 99%; in the assay with U251 CNS, 99.5%; in the assay on PC-3 prostate it was 92%. The growth is 102% with SK-MEL-5 melanoma; 88.9% in the assay with UACC-62 melanoma; 100% in the assay on LOX IMVI melanoma; 111% in the assay with SK-MEL-28 melanoma; 105% in the assay with SK-MEL-2 melanoma; 114% in the assay on EKVX NSCLC. Besides, the growth is 98% with SN12C renal; 101% in the assay with TK-10 renal; 111% in the assay on ACHN renal; 100% with A498 renal; 96% with CCRF-CEM leukemia; 98.4% in the assay with MOLT-4 leukemia. In the assay on SR leukemia, the growth was 98.6%.
As to `O=C1C(=O)c2c(nc3ccc(Br)cn23)-c2ccccc21`, the growth was -75.7% (active) in the assay with HCT-15 colon; -29.1% (active) in the assay with HT29 colon; -95.3% (active) in the assay on SNB-75 CNS; -86.4% (active) in the assay with SNB-19 CNS; -100% (active) in the assay on U251 CNS; -63.4% (active) in the assay with PC-3 prostate. The growth with SK-MEL-5 melanoma is -97.6% (active); in the assay with UACC-62 melanoma, -87.6% (active); with LOX IMVI melanoma, -76.6% (active); in the assay with SK-MEL-28 melanoma it was -60% (active); in the assay on SK-MEL-2 melanoma, -73.5% (active); in the assay on EKVX NSCLC it was -71.4% (active). The growth is -89% (active) with SN12C renal; -100% (active) in the assay on TK-10 renal; -100% (active) in the assay on ACHN renal; 39.4% in the assay on A498 renal; -32.5% (active) in the assay with CCRF-CEM leukemia; -55.1% (active) in the assay with MOLT-4 leukemia. The growth in the assay with SR leukemia was -27.6% (active).
For the compound `NC(=O)c1ccc2nc3c(n2c1)C(=O)C(=O)c1ccccc1-3`, the growth was -63.4% (active) with HCT-15 colon; -7.62% (active) with HT29 colon; -95% (active) with SNB-75 CNS; -97.5% (active) in the assay on SNB-19 CNS; -98.6% (active) in the assay with U251 CNS; -48.3% (active) in the assay on PC-3 prostate. The growth is -100% (active) in the assay with SK-MEL-5 melanoma; -94.1% (active) in the assay on UACC-62 melanoma; -78.4% (active) in the assay with LOX IMVI melanoma; -82.2% (active) in the assay with SK-MEL-28 melanoma; -71.2% (active) with SK-MEL-2 melanoma; -76% (active) in the assay on EKVX NSCLC. Moreover, the growth was -83.3% (active) with SN12C renal; -72.9% (active) in the assay on TK-10 renal; -100% (active) in the assay on ACHN renal; -58.6% (active) in the assay on A498 renal; -1.51% (active) in the assay on CCRF-CEM leukemia; -37.8% (active) in the assay on MOLT-4 leukemia. Besides, in the assay on SR leukemia, the growth is -4.89% (active).
